Measured values taken from PubChem BioAssay AID770 (SRMLSC, 2007).
The whole screen tested about 3,300 compounds, of which fewer than 10 were called active.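 The calls were made as follows: active = growth inhibition above 90% in viable cell count at a single dose; inactive = growth inhibition below 90%.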 These entries were drawn from the full list.

Assay: HT29 colon tumor cell growth inhibition, primary screen, imaging, high content imaging, 24 h, CellTiter-Glo (AID 770);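 as to condensed nuclei: share of cells whose nuclear area falls below control median minus 1.5 SD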
Details: HT29 cell number by imaging, at 10 µM, stronger effect = higher value; for condensed nuclei: measured here: percent cells with condensed nuclei
[1] = measured here: ATP CellTiter-Glo viability

SMILES	growth inhibition	growth inhibition [1] [%]	condensed nuclei [%]
CCc1cc(=O)oc2cc(C)c(CN3CCCC3)c(O)c12	22.4% (inactive)	0.04	4.19
COc1cccc2c1C(=O)c1c(O)c3c(c(O)c1C2=O)C[C@@](O)(C(C)=O)C[C@@H]3O[C@H]1C[C@H](N)[C@H](O)[C@H](C)O1	96.9% (active)	33.6	8.82
CCOC(=O)NC(O)C(=O)c1cccs1 (stereo not drawn)	-55.2% (inactive)	-7.3	1.51
Cc1ccc(-c2nnc(OCCN3CCOCC3)c3ccccc23)cc1	30.1% (inactive)	10.1	3.64
COC(=O)CSc1nnc(C)c(=O)[nH]1	-50.8% (inactive)	-8.35	0.97
COC(=O)c1ccc(C2/C(=C(/O)c3ccc(OC)cc3)C(=O)C(=O)N2c2cc(C)on2)cc1 (stereo not drawn)	8.36% (inactive)	6.44	3.44
CCOC(=O)NC(Nc1cc(C)on1)(C(F)(F)F)C(F)(F)F	-33.3% (inactive)	-14.8	4.42
CC(=Nc1ccc(C)c(C)c1)C1=C(O)CCC1=O	6.59% (inactive)	-5.94	3.62
CC(C)CSc1nc(N2CCOCC2)c2c(c1C#N)CC(C)(C)SC2	-12.2% (inactive)	13.9	2.93
O=C1C(=O)N(CCCn2ccnc2)C(c2ccccn2)/C1=C(/O)c1ccccc1 (stereo not drawn)	20.5% (inactive)	-11.5	3.21
CC(C)c1cc(NCCCN2CCOCC2)n2c(nc3ccccc32)c1C#N	-4.17% (inactive)	-7.5	5.23
COc1ccc(-n2ccc(=O)c3c2CCCC3=O)cc1	-18.6% (inactive)	1.93	3.07
Cc1cc(C)n(Cc2cc(C)c(Cn3nc(C)cc3C)cc2C)n1	-26.1% (inactive)	-2.81	2.58
C=CCc1c(C)nc(SCCC)[nH]c1=O	-39.5% (inactive)	9.14	4.83
Cn1ncc2nc[nH]c(=O)c21	27.4% (inactive)	0.04	2.08
CSC1=C(C#N)C(c2ccc(C)s2)CC(=O)N1 (stereo not drawn)	22.7% (inactive)	4.49	3.3
Cc1c(/C(O)=C2\C(=O)C(=O)N(CCN(C)C)C2c2cccnc2)cnn1-c1ccccc1 (stereo not drawn)	65.4% (inactive)	24.8	7.5
CCOC(=O)COc1ccc(Oc2nc(C)cc(OC)n2)nn1	-1.19% (inactive)	1.86	5.21
CCOC(=O)c1ccc(-n2c(=O)[nH]c3ccccc3c2=O)cc1	-28.4% (inactive)	-4.1	4.94
COCCOC(=O)C1=C(C)OC(N)=C(C#N)C1c1ccco1 (stereo not drawn)	13.2% (inactive)	1.7	3.33
Cc1ccc(N2CN=c3s/c(=C\c4cccnc4)c(=O)n3C2)cc1	8.42% (inactive)	6.47	1.92
COC(=O)c1n[nH]c2ccccc12	52.2% (inactive)	8.18	5
Cc1ccc(S(=O)(=O)NC(=O)Nc2ncc3c(n2)CC(c2ccco2)CC3=O)cc1 (stereo not drawn)	-27% (inactive)	0.34	2.73
CN(C)C(=O)COn1c(SCC(=O)N(C)C)nc2ccccc2c1=O	100% (active)	-74.5	7.94
Cc1cccn2c(=O)c3cc(C(N)=S)c(=N)n(CCCOC(C)C)c3nc12	-47.5% (inactive)	-18.1	3.48
CN(C)CCCN(CCCNC(=O)/C=N/O)Cc1ccccc1	-11.9% (inactive)	-9.76	2.84

SMILES	growth inhibition	growth inhibition [1] [%]	condensed nuclei [%]
C=CCOc1ccc(C2/C(=C(\O)c3ccc(F)cc3)C(=O)C(=O)N2CCCN(C)C)cc1 (stereo not drawn)	12.6% (inactive)	-2.77	0.82
CNC(=O)CC(C(=O)O)c1ccc(OC(C)C)cc1 (stereo not drawn)	14% (inactive)	5.18	2.97
Nc1nnc(CSCc2ccc(F)cc2)s1	-13.9% (inactive)	-8.17	3.43
COc1cc(C2C(C(=O)c3ccc(C)o3)=C(O)C(=O)N2c2cc(C)on2)cc(OC)c1OC (stereo not drawn)	-22% (inactive)	-13.1	3.21
CCOc1cc(C2Nc3ccccc3C(=O)N2c2ccccc2OC)ccc1O (stereo not drawn)	1.14% (inactive)	-2.4	1.12
CCOC(=O)c1[nH]c2cc3c(cc2c1NC(=O)CN1CCC(C)CC1)OCO3	37.9% (inactive)	20	3.55
O=C(C/C(=N/O)c1ccccc1O)C(F)F	-0.96% (inactive)	-14.3	1.25
C/C(=N\O)C(=O)NCCCNCCCN(C)C	28.6% (inactive)	10.3	4.53
CC1CCc2cc(F)cc3c(O)c(C(=O)NCC4CCCO4)c(=O)n1c23 (stereo not drawn)	12.1% (inactive)	11.9	2.11
Cc1nc(Nc2ncc3c(n2)CCCC3=O)nc2ccccc12	-21.1% (inactive)	-26.2	3.04
COc1ccc(C2CC(=O)C(C=NCCN3CCOCC3)=C(O)C2)cc1 (stereo not drawn)	30% (inactive)	-14.6	0.91
O=C(NCCOCCOCCNC(=O)c1cccnc1)c1cccnc1	-50.5% (inactive)	-16.6	2.66
COc1ccc(OC)c(C2/C(=C(/O)c3ccccc3)C(=O)C(=O)N2Cc2ccco2)c1 (stereo not drawn)	11.9% (inactive)	-6.75	4.83
Cc1cccn2c(=O)c(/C=C(\C#N)S(=O)(=O)c3ccccc3)c(N3CCN(C)CC3)nc12	5.64% (inactive)	13.3	3.93
CC(C)c1ccc(O)c(N)c1	-26.1% (inactive)	2.95	5.48
Nc1c2c(nc3ccccc13)N(c1ccccc1)CC2	-26.1% (inactive)	-9.66	3.19
COc1ccc(/C(O)=C2/C(=O)C(=O)N(c3ncccn3)C2c2ccc(OC)c(OC)c2)cc1 (stereo not drawn)	59.3% (inactive)	10.6	4.07
FC(F)(F)c1cccc(N2CCc3cn[nH]c32)c1	21.1% (inactive)	-4.43	4.2
CSc1nncc(=O)[nH]1	-17.8% (inactive)	10.8	1.83
CCCCCC(=O)N1CC2(C)CN(C(=O)CCCCC)CC(C)(C1)C2=O	-27.8% (inactive)	-0.56	1.67
Cc1cc(C)n(-c2ncnc3sc(C)c(C)c23)n1	-10.3% (inactive)	2.85	1.35
COc1ccc(-c2onc(C)c2-c2ccccc2)c(O)c1	25.2% (inactive)	-2.05	4.31
O=S(=O)(c1cccc2nsnc12)N1CCN(C/C=C/c2ccccc2)CC1	-27% (inactive)	4.18	4.32
CC(C)OC(=O)CC1=NC(=O)CS1	-22% (inactive)	-8.97	3.69
Cc1c(OCc2ccccc2)c(=O)ccn1Cc1ccccc1	-0.34% (inactive)	-10.9	1.99
Cc1ccc(N2C(=O)CC3(CC4C=CC3C4)C2=O)cc1 (stereo not drawn)	-2.66% (inactive)	9.8	2.87

SMILES	growth inhibition	growth inhibition [1] [%]	condensed nuclei [%]
CCOC(=O)C(NC=O)(NC(C)(C)C)C(=O)OCC	-28.5% (inactive)	-6.54	2.61
O=C(O)c1c[nH]c2ccc(S(=O)(=O)N3CCOCC3)cc12	-36.6% (inactive)	-2.36	1.85
N#C/C(C(=O)NCc1ccco1)=C1/SC(Cc2ccc(F)cc2)C(=O)N1c1ccccc1 (stereo not drawn)	16.5% (inactive)	-3.7	7.66
CN(C)CCCN1c2ccccc2Sc2ccc(C(F)(F)F)cc21	62.5% (inactive)	40.5	4.92
Oc1oc(-c2ccccc2)nc1C=NCc1ccncc1	2.2% (inactive)	-2.06	3.2
COc1cccc(C2/C(=C(\O)c3ccc4c(c3)OCCO4)C(=O)C(=O)N2CCN(C)C)c1 (stereo not drawn)	2.52% (inactive)	-0.26	1.83
COc1ccc(CNC(=O)[C@H](C)NC(=O)C2CCN(S(=O)(=O)c3ccc(C)cc3)CC2)cc1	-1% (inactive)	-14.3	4.4
O=C1C2ON(c3ccccc3)C(c3cccnc3)C2C(=O)N1Cc1ccccc1 (stereo not drawn)	13.7% (inactive)	-16.2	2.97
CCCCCCOc1ccc(C(=O)n2cnc(N)n2)cc1	-1.14% (inactive)	-15.8	1.48
Cc1ccc(Oc2nc3c(c(=O)n(Cc4ccccc4F)c(=O)n3C)n2C)cc1	1.1% (inactive)	5.27	1.09
COc1ccc(S(=O)(=O)N2CCC(N3CCCCC3)CC2)cc1	-21.4% (inactive)	3.08	2.89
CC12CN3CC(C)(CN(C1)C3c1ccc(Cl)cc1Cl)C2O (stereo not drawn)	15% (inactive)	0.64	2.07
COc1ccccc1NC(=O)c1c(C)cc(=O)oc1C	2.52% (inactive)	-2.65	1.89
COc1ccc(OC)c(C2/C(=C(\O)c3ccc(OC)c(Cl)c3)C(=O)C(=O)N2CCN(C)C)c1 (stereo not drawn)	-11.2% (inactive)	-7.25	3.18
Cc1cc(=O)oc(C)c1C(=O)Nc1cccc2nonc12	38% (inactive)	7.72	3.32
CC(C)Sc1nc(N2CCCC2)c2c(c1C#N)CC(C)(C)OC2	-32.3% (inactive)	-22.9	2.77
CC(C)CC(C(=O)O)C(C)CC(=O)Nc1ccn(-c2ccccc2)n1 (stereo not drawn)	23.8% (inactive)	-0.54	6.12
COc1ccc(OC)c(N=C(C)C2=C(O)COC2=O)c1	23.1% (inactive)	7.81	1.86
CC(C)Cc1nc(N2CCN(C(=O)Cc3ccccc3)CC2)c(C#N)c2c1COC(C)(C)C2	-45.4% (inactive)	-6.01	0.93
CC1CCN(c2[nH]c(=S)c(C#N)c3c2CCCC3)CC1	2.28% (inactive)	-10.9	1.9
c1ccc2c(c1)NC(c1ccncc1)n1c-2nc2ccccc21 (stereo not drawn)	16.4% (inactive)	-9.59	3.13
CC1(C)Cc2c(c(N3CCOCC3)nc3sc(C#N)c(N)c23)CS1	16.1% (inactive)	12.8	14
COc1ccc2c(c1OC)C(=O)N1c3ccccc3SC21 (stereo not drawn)	-18.9% (inactive)	-15.6	2.15
O=C(NCc1ccccn1)c1ccc(=O)oc1	3.8% (inactive)	-10.6	2.33
